PubChem BioAssay

Experiment: S. cerevisiae RM11-1a growth modifiers, primary screen, strain RM11-1a, OD600, basal, 24 h (AID 1177);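 also: cultures grown under basal conditions with no added stressor; test concentration not given here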
Conditions: OD600, 24 h, higher = more signal, called active from +8 up or from −8 down

z-score, inactive:
C=CC[C@@]1(C(=O)N2CCCCC2)N=C(c2ccc(OCCCO)cc2)O[C@@H]1c1ccccc1 0.404, COCCCNC(=O)[C@@H]1c2ccccc2C(=O)N(Cc2ccccc2C(F)(F)F)[C@H]1c1ccc(CO)cc1 0.186, COc1ccc([Si](C)(C)[C@H]2[C@H](CCO)O[C@@]3(C(=O)N(Cc4cccc(N5CCCCC5=O)c4)c4ccccc43)[C@@H]2C)cc1 4.44, O=C1C[C@@](C(=O)NCC(F)(F)F)(c2ccc([N+](=O)[O-])cc2)[C@@H](c2ccc(CO)cc2)N1C1CCCCC1 -0.815, COC(=O)[C@@]1(Cc2ccc(OC)cc2)[C@H]2c3cc(C(=O)N(C)C)n(CCc4c[nH]c5ccc(O)cc45)c3C[C@H]2CN1C(=O)c1ccccc1 0.599, CC(C)c1ccc(NN2C(C(O)c3ccco3)C=CC3C(=O)N(c4ccccc4)C(=O)C32)cc1 (stereo unspecified) 0.921, COC(=O)[C@@]1(Cc2ccc(OC)cc2)[C@H]2c3cc(C(=O)N(C)C)n(Cc4nc5ccccc5[nH]4)c3C[C@H]2CN1C(=O)c1ccccc1 1.11, CN1C(=O)[C@@]2(CCS(=O)(=O)c3ccccc3)N=C(c3ccc(OCCCO)cc3)O[C@H]2c2ccccc21 0.64, O=C1O[C@@H](c2ccccc2)[C@@H](c2ccccc2)N2[C@@H](c3ccc(O)cc3)[C@]3(C(=O)Nc4ccccc43)[C@@H](C(=O)Nc3nc4ccccc4s3)[C@H]12 0.72, CC(C)NC(=O)[C@@]1(C)c2ccccc2C(=O)N(C(C)C)[C@H]1c1ccc(CO)cc1 -0.553, COC(=O)[C@@]1(Cc2ccccc2)[C@H]2c3cc(C(=O)N4CCCC4)[nH]c3C[C@H]2CN1C(=O)c1ccccc1 0.198
